Compounds with a hit are over-represented: about 6.2% of the library has one in this group of screens.
HT1080-NT tox – qHTS for induction of synthetic lethality in tumor cells producing 2HG: qHTS for the HT-1080-NT fibrosarcoma cell line; 1.6% of 360,000 active; AID 686970, 2013; Potency, µM (top dose mostly 46.1 µM), usual class: cytotoxic; HT-1080-NT fibrosarcoma viability, CellTiter-Glo ATP luminescence, 48 h;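 note: NT is the 2HG producing partner of a matched IDH1 knockdown line; nearly all actives have a fitted effect of over 55% in size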
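Luminescent CellTiter-Glo readout after 48 hours of compound exposure at 37 degrees C defined viability of HT-1080-NT cells. Activity was normalized to DMSO wells and cell-free media wells; concentration-response curves were fitted and assigned curve classes.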
HT1080 IDH1KD tx – qHTS for induction of synthetic lethality in tumor cells producing 2HG: qHTS for the HT-1080-IDH1KD cell line. HT-1080 IDH1 knockdown viability, ATP luminescence, 48 h. Potency, µM (top dose mostly 46.1 µM), hits mostly cytotoxic. 2% of 360,000 active. AID 686971, 2013
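HT-1080-IDH1KD cells (IDH1 knocked down), 750/well in RPMI with 5% FBS, treated with compound 48 h at 37 degrees C. Viability by CellTiter-Glo luminescence, normalised to DMSO and no-cell wells; concentration-response curves classed.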
KB-3-1 cytotox – qHTS assay for MDR1-selective chemotherapeutics: Primary screen using the parental adenocarcinoma cell KB-3-1; KB-3-1 viability, CellTiter-Glo ATP luminescence, 72 h; 1.4% of 400,000 active; Potency, µM (titrated, usually from 46.1 µM), actives largely listed as cytotoxic; note: nearly all actives have a fitted effect of over 60% in size
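Using CellTiter-Glo luminescence, growth of non-resistant KB-3-1 adenocarcinoma cells is assessed 72 h after pin-tool compound addition at 37 °C. Normalized responses across the concentration series yield fitted curves.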
KB-V1 MDR tox – qHTS assay for MDR1-selective chemotherapeutics: Primary screen using the drug-selected MDR subline cells KB-V1. KB-V1 MDR cells viability, CellTiter-Glo, 72 h. Potency, µM (titrated, usually from 46.1 µM), actives largely listed as cytotoxic. 3.4% of 400,000 active; note: nearly all actives have a fitted effect of over 60% in size
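KB-V1 cells (P-gp-expressing MDR subline of KB-3-1) in phenol-red-free DMEM with 10% FBS were exposed to library compounds over a concentration series for 72 h at 37 degrees C. Viability read by CellTiter-Glo luminescence; concentration-effect curves fitted after normalization.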
S2 tox – Viability Counterscreen for Primary qHTS for Inhibitors of ATXN expression; S2 cells (HEK-293 line with an ATXN2-luciferase reporter) viability, CellTiter-Fluor protease fluorescence, 24 h; 0.49% of 400,000 active; Potency, µM (highest dose often 56.7 µM), usual class: cytotoxic; note: nearly all actives have a fitted effect of over 40% in size
ATXN2 expr inh – Primary qHTS for Inhibitors of ATXN expression; Potency, µM (doses to about 57 µM), usual class: inhibitors; HEK-293 ATXN2-luciferase reporter, luminescence, 24 h; 0.72% of 360,000 active; note: nearly all actives have a fitted effect of over 55% in size
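ATXN2-luciferase reporter cells (luciferase flanked by upstream and downstream ATXN2 gene portions) were treated 24 h at 37 °C with compounds at up to 57 uM. SteadyGlo luminescence gave expression; GF-AFC fluorescence gave viability.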
Hits are given with their value; n = inactive; u = inconclusive; x = no result shown; ! = not active in a repeat. Calls come from the whole dose curve; as a rule, active = well fitted curve in the direction sought with a large enough effect; inconclusive = small, poorly fitted or top-dose-only effect, or another doubt; inactive = no such curve, though single readings can be large; an effect the other way counts as inactive or inconclusive.

SMILES	HT1080-NT tox	HT1080 IDH1KD tx	KB-3-1 cytotox	KB-V1 MDR tox	S2 tox	ATXN2 expr inh
CCN(CC)c1c2c(c(C#N)c3nc4ccccc4n13)CCC2	n	n	n	3.7µM	n	n
O=C(N/N=C/c1ccccc1)c1ccco1	n	n	n	u	n	n
C[C@H]1CN([C@@H](C)CO)S(=O)(=O)c2ccc(C3=CCCC3)cc2O[C@@H]1CN(C)C(=O)C1CCCCC1	u	u	u	n	20µM	u
N#Cc1nc(Nc2cc(F)cc(F)c2)c2ncn(CCCN3CCCC3)c2n1	x	x	n	n	x	x
O=S(=O)(CCSc1nc2ccccc2o1)c1nc2ccccc2s1	10µM	6.31µM	n	n	x	28.2µM
O=C(CN(c1ccc(Cl)cc1)S(=O)(=O)c1ccccc1)N/N=C/c1ccco1	n	n	n	n	n	n
Cc1cc(=O)n(CC(=O)NCc2ccc(OC(C)C)cc2)c2c1c(C)nn2-c1cccc(F)c1	x	x	n	n	n	n
Cc1ccc(-c2noc(-c3ccc(N4CCOCC4)c([N+](=O)[O-])c3)n2)cc1	x	x	n	n	n	n
COc1ccc(C2=Nn3c(nnc3-c3ccncc3)SC2)cc1OC	u	u	u	n	n	n
COc1ccc(C2CC(O)(c3ccccc3)Oc3cc(OC)c(OC)c(OC)c32)cc1 (stereo not given)	n	n	n	n	u	n
CCCN1C(=O)c2[nH]nc(-c3cc(Cl)c(C)cc3O)c2C1c1ccc(O)c(OC)c1 (stereo not given)	u	16.4µM	n	n	n	n
O=S(=O)(Nc1cccnc1)c1cccc(C(F)(F)F)c1	n	n	n	n	n	n
CN(C)S(=O)(=O)c1ccc(N2CCN(S(=O)(=O)c3ccc(F)cc3)CC2)c(Cl)c1	10µM	7.1µM	u	5.8µM	n	n
Cc1ccc(-c2cn3c(n2)sc2cc(C(=O)NCCCc4ccccc4)ccc23)c(C)c1	x	x	n	n	n	n
C/C=C\C(=O)Nc1cccc(C2=NOC3(C2)C[C@@H](C(N)=O)N(C(=O)CC(c2ccccc2)c2ccccc2)C3)c1 (stereo not given in full)	n	n	n	n	u	n
COc1cccc(CN(C)CC(=O)Nc2cc(S(=O)(=O)N3CCCC3)ccc2Cl)c1OC	n	n	u	21µM	n	n
O=C(NC(c1ccccc1)c1ccc2ccccc2n1)C1CCN(CCOc2ccc(Cl)cc2)CC1 (stereo not given)	3.7µM	4.1µM	u	u	28µM	28µM
CNc1oc(-c2ccc(OCc3ccccc3)cc2)nc1C#N	n	n	n	23.1µM	n	n
Cc1cc(C)nc(N/N=C/c2sccc2C)n1	n	n	n	u	n	n
O=C(Nc1ccc(Cl)cc1)Nc1nnc(CSc2ccc(Cl)cc2)s1	n	n	u	u	u	u
COC(=O)C1=C(C)NC(C)=C(C(=O)OC)C1c1ccc(-c2cc(Cl)ccc2Cl)o1	n	u	n	n	u	n
CCCCCC(=O)Nc1cccc(C2=NOC3(C2)C[C@@H](C(N)=O)N(C(=O)CC(c2ccccc2)c2ccccc2)C3)c1 (stereo not given in full)	n	u	16.4µM	n	u	n
COc1cccc(NC(=O)c2ccc(NC(=O)C(C)(C)C)cc2)c1	n	n	n	23.1µM	n	n
CCOC(=O)COc1ccc2c(C)c(CCN(CC)CC)c(=O)oc2c1	x	x	x	x	n	x
C1=Cc2ccccc2/C1=C\c1cc2c3c(c1)CCCN3CCC2	x	x	n	n	x	x
SMILES	HT1080-NT tox	HT1080 IDH1KD tx	KB-3-1 cytotox	KB-V1 MDR tox	S2 tox	ATXN2 expr inh
O=C(Cc1ccc2c(c1)OCO2)NN=Cc1ccc([N+](=O)[O-])o1	n	n	n	23µM	u	u
O=C(N/N=C1\CCCc2ccccc21)c1ccccc1Cl	n	n	n	n	n	n
CCc1nc2ccc(C(=O)Nc3cc(-c4ccccc4)ccc3OC)cn2c1N(CC)CCN(C)C	18µM	13µM	u	u	x	u
Cc1cccc(CCNC(=O)C2CCN(c3nc4ccccc4nc3C(F)(F)F)CC2)c1	x	x	n	n	n	n
Nc1ccc2c(c1)Cc1cc([N+](=O)[O-])ccc1-2	n	n	n	n	x	n
O=C1[C@H]2CCCC[C@H]2C(=O)N1CCCCN1CCN(c2nsc3ccccc23)CC1	23µM	u	u	n	u	u
COc1cc(/C=C(/C#N)c2nc(-c3cc4ccccc4oc3=O)cs2)ccc1O	x	x	n	n	n	n
C#C[C@]1(O)CC[C@H]2[C@@H]3CCc4cc(OC5CCCC5)ccc4[C@H]3CC[C@@]21C	16µM	21µM	u	n	32µM	u
C#CCOCCOCCOCCNc1nc(N2CCN(C(=O)CCCCCCCCCCNC(=O)Cn3cc(C[C@@H](C)O)nn3)CC2)nc(N2CCN(C(=O)CCCCCCCCCCNC(=O)[C@@H](CCSC)n3cc(CCO)nn3)CC2)n1	u	20.6µM	n	n	n	n
O=C(/C=C/c1ccco1)N1CCN(S(=O)(=O)/C=C/c2ccccc2)CC1	n	n	n	u	n	n
O=S(=O)(c1ccccc1Cl)N1CCCC(c2nc(-c3cccnc3)no2)C1 (stereo not given)	n	n	n	7.3µM	n	n
Cc1ccc2nc(CSc3nc(C)ccc3C#N)[nH]c2c1	18µM	16µM	n	n	x	2.2µM
CCOC(=O)c1[nH]c(C)c(C(=O)c2ccc(C)cc2)c1C	1.78µM	1.26µM	n	1.46µM	n	n
C=Cc1ccc(Cn2c(C)c(C(=O)NCc3ccc(C#N)cc3)sc2=O)cc1	n	n	u	18.4µM	n	u
CCOc1ccc(C(=O)NC(=S)Nc2cccc(NC(=O)c3ccco3)c2)cc1[N+](=O)[O-]	n	n	18µM	u	n	n
CCCC(=O)N1CCN(c2nc3ccccc3s2)CC1	n	n	u	n	n	x
COc1ccc(C(=O)NNC2=C(C(=O)C(F)(F)F)CCC2)cc1	n	u	u	u	n	n
CCCCCn1c(=NC(=O)c2ccco2)c(C(=O)OCC)cc2c(=O)n3ccccc3nc21	n	n	n	5.2µM!	n	n
COc1cccc2c1cc1c(=O)n(CC(=O)O)nc(C)n12	x	x	n	u	x	x
O=S(=O)(Nc1cccc(-c2ccc(N3CCOCC3)nn2)c1)c1ccccc1C(F)(F)F	x	x	n	n	u	n
CC1(C)S[C@@H]2C(C(=O)O)NC(=O)N2C1C(=O)O (stereo not given in full)	x	x	n	n	x	x
COc1cc(OC)c2c(-c3cccc(-c4ccc(N(C)C)cc4)c3)cc(=O)oc2c1	u	1.3µM	2.6µM	u	n	n
Cc1cc(N2CCCC2)nc2ccc(NC(=S)NCCCN3CCC(C)CC3)cc12	23µM	23µM	n	u	u	u
CCC(=O)Nc1nc2ccc3sc(C)nc3c2s1	n	u	u	u	n	x
Cc1ccc(-c2nnc(Nc3cccc(O)c3)c3ccccc23)cc1S(=O)(=O)N1CCCCC1	x	x	n	n	u	n
O=C(O)CCCCCCCCc1cn(Cc2ccc(C(=O)c3ccccc3)cc2)nn1	3.7µM	4.6µM	4.6µM!	9.2µM!	n	n

Bioassay records: PubChem BioAssay, National Center for Advancing Translational Sciences (NCATS)
